MEKK2mut PB1 HTS – signal of MEK5 binding to mutant human MEKK2 PB1 domain; 0.35% of 290,000 active; bead flow cytometry, Alexa488-MEK5 binding to MEKK2 mutant; percent response, % at 10 µM; AID 1530; in the data active = percent response above about 24%, passing the limit was not always enough
GRK2 aptamer HTS – inhibitors of human GRK2 displacing RNA aptamer; P25098; bead flow cytometry, FAM-aptamer displacement from GRK2; inhibition of aptamer binding, % at 10 µM; 0.59% of 330,000 active; AID 488847;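 active = inhibition of aptamer binding above 40%, roughly 3 SD of noise, on plates passing a quality check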;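 note: median bead fluorescence of bound FAM aptamer so fluorescent compounds give negative values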
Target sequence (P25098 whole entry, looked up): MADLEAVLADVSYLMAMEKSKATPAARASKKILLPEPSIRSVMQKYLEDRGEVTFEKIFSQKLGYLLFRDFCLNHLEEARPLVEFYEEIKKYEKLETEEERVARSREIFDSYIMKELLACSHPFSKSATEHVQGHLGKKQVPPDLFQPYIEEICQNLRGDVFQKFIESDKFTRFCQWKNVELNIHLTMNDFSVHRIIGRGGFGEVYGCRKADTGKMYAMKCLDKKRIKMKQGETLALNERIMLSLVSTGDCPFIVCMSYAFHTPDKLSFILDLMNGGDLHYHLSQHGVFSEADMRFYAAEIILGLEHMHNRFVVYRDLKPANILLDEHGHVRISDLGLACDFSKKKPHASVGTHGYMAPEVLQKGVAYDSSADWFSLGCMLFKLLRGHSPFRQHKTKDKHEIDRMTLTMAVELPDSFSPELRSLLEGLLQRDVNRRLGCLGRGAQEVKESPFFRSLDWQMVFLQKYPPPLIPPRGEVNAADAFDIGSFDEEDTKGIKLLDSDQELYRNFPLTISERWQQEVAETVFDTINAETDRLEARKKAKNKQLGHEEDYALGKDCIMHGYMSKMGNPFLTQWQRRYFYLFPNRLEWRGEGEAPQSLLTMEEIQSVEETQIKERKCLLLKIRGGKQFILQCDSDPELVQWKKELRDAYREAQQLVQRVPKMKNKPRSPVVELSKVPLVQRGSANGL
MEKK2wt PB1 HTS – raises or lowers MEK5 binding to wildtype human MEKK2 PB1 domain; AID 1531; Q9Y2U5; binding response (% of control), % at 10 µM; 1.1% of 290,000 active; bead flow cytometry, Alexa488-MEK5 binding to MEKK2 WT; actives lie on both sides; in the data active = binding response below about 67% or above about 130%
MEKK3 PB1 HTS – modulators (inhibitors or enhancers) of MEK5 binding to human MEKK3 PB1 domain; Q99759; bead-based flow cytometry, Alexa488-MEK5 binding to MEKK3; actives lie on both sides; 0 = blocked by unlabeled MEK5, 100 = vehicle; binding response (% of control), % at 10 µM; 1.4% of 290,000 active;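 active = binding response more than 3 SD above or below the average of its plate-row segment, actives on both sides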;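 note: Alexa488 bead fluorescence after subtracting the streptavidin-only scavenger bead signal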
MEKK2wt confirm – raises or lowers MEK5 binding to wildtype human MEKK2, retest | shares compounds with MEKK3 PB1 HTS | AID 1892 | binding response (% of control), % at 10 µM | bead flow cytometry, Alexa488-MEK5 binding to MEKK2 WT; actives lie on both sides | 2.4% of 5,900 active; in the data active = binding response below about 16% or above about 210%; inactive = in between
MEKK2mut confirm – signal of MEK5 binding to mutant human MEKK2, retest; shares compounds with MEKK3 PB1 HTS; bead flow cytometry, Alexa488-MEK5 binding to MEKK2 mutant; percent response, % at 10 µM; 2% of 5,900 active; AID 1893; in the data active = percent response mostly above about 71%, no sharp cut-off; inactive = mostly below about 38%;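 note: higher means compound restores mutant binding toward wildtype level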
MEKK3-MEK5 inh – MEKK3-MEK5 PB1 inhibition, single concentration confirmation | shares compounds with MEKK3 PB1 HTS | bead flow cytometry, Alexa488-MEK5 binding to MEKK3; hits give low values | binding response (% of control), % at 10 µM | 1.8% of 5,900 active;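 active = binding response below 72% of control, or above a set upper limit, though filed actives all read lower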;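 note: 100% = DMSO only wells and 0% = binding blocked by excess unlabeled MEK5; lower values mean stronger disruption of MEK5 binding to MEKK3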
Active calls of the source: *; nt = no result shown; ! = not active in a repeat; [ ] = another dose, or the depositor's remark. Shown are actives, neighbours in structure and some others; about 2.5% of the full set was active somewhere.

SMILES | MEKK2mut PB1 HTS | GRK2 aptamer HTS | MEKK2wt PB1 HTS | MEKK3 PB1 HTS | MEKK2wt confirm | MEKK2mut confirm | MEKK3-MEK5 inh
O=C(OCc1cnc(Cl)s1)c1cccc(Cl)c1 | 3 | 0 | 109 | 104 | nt | nt | nt
CCCc1cc(=O)[nH]c(SCC(=O)Nc2ccc(OC)c(S(=O)(=O)N3CCCCC3)c2)n1 | nt | 5 | nt | nt | nt | nt | nt
COc1ccc2nc(N(CCN(C)C)C(=O)c3ccc(C(=O)c4ccccc4)cc3)sc2c1 | 24* | 0 | 146* | 108 | 148 | 18 | 102
COc1ccc(C(=O)CSc2nnn(-c3cccc(NC(C)=O)c3)n2)cc1 | 0 | 0 | 96 | 98 | nt | nt | nt
CCOc1ccccc1N1CCN(C(=S)NCc2ccco2)CC1 | -1 | 8 | 92 | 64*[inhibitor] | 107 | 5 | 107
COc1cc(/C=C(/C#N)c2nc3ccccc3c(=O)[nH]2)ccc1O | 1 | 2 | 104 | 140* | 99 | -4 | 101
CCCNC(=O)CS(=O)(=O)Cc1nc(-c2cccc(OC)c2)oc1C | 9 | 0 | 117 | 114 | nt | nt | nt
NS(=O)(=O)c1ccc(-c2ccc(/C=C3\SC(=S)N(C4CCS(=O)(=O)C4)C3=O)o2)cc1 (stereo not drawn) | -31 | 0 | 56*[inhibitor] | 78 | 76 | -12 | 98
Cc1cc(NC(=O)CCC(=O)N(c2ccccc2)C(C(=O)NC2CCCC2)c2ccccc2)no1 (stereo not drawn) | 27* | 0 | 101 | 113 | 100 | 1 | 104
CC(C)CCN(C(=S)Nc1cccc(F)c1)C(C)c1cccs1 (stereo not drawn) | -13 | 0 | 59 | 46*[inhibitor] | 104 | -5 | 103
CCOC(=O)Cn1nc(C)c(NC(=O)COc2cccc(Cl)c2)c1C | 0 | 3 | 119 | 132* | 106 | 7 | 104
COc1ccc(Cl)cc1N/C(N)=N/c1nc(CSc2ccc(C)cc2)cc(=O)[nH]1 | 2 | 0 | 103 | 104 | nt | nt | nt
O=C(NCc1nnc2c(C(F)(F)F)cc(Cl)cn12)c1cccnc1 | 3 | 0 | 103 | 98 | nt | nt | nt
O=C(C[n+]1ccccc1)N/N=C/c1c(F)cccc1Cl | -4 | 0 | 92 | 92 | nt | nt | nt
CC(C)C[C@@H](C(=O)NC1CCN(Cc2ccccc2)CC1)N1C(=O)N2CCc3c([nH]c4ccccc34)[C@@]2(C)C1=O | 20 | 0 | 142* | 108 | 135 | 26 | 109
Cc1sc2ncnc(SCC(=O)Nc3nc(-c4ccc(F)c(F)c4)cs3)c2c1C | -4 | 0 | 97 | 95 | nt | nt | nt
O=C(O)CCC(=O)NN1C(=O)c2ccccc2NC1c1ccc(F)cc1 (stereo not drawn) | -21 | 0 | 90 | 89 | nt | nt | nt
Cc1ccc(/C=C\c2nccc3c2[nH]c2ccccc23)cc1 | 26 | 3 | 174* | 105 | 190 | 68 | 111
CC1CCN(C(=O)c2[nH]cnc2C(=O)Nc2nccs2)CC1 | nt | 0 | nt | nt | nt | nt | nt
CCc1nnc(NC(=O)C2CC(=O)N(Cc3ccccc3)C2)s1 (stereo not drawn) | -3 | 4 | 102 | 103 | nt | nt | nt
CCCC(C(=O)Nc1ccc(S(=O)(=O)N2CCCC2)cc1)c1ccccc1 (stereo not drawn) | nt | 2 | nt | nt | nt | nt | nt
COc1ccc(C(C(=O)OC(C)CN(C)C)c2ccccc2)cc1 (stereo not drawn) | 25* | 0 | 116 | 107 | 54 | -36 | 45*
CN1C(C(=O)NCc2cccc(C(F)(F)F)c2)CC2Cn3c(nc4ccccc43)C21 (stereo not drawn) | -5 | 0 | 96 | 51*[inhibitor] | 100 | -4 | 98
CC(C)COCC(CN(Cc1ccccc1)c1ccccc1)N1CCCC1 (stereo not drawn) | -23 | 10 | 146*! | 96 | 137 | 20 | 104
O=C(OCCC1Oc2cccnc2NC1=O)c1ccc(F)cc1 (stereo not drawn) | 0 | 2 | 98 | 99 | nt | nt | nt
SMILES | MEKK2mut PB1 HTS | GRK2 aptamer HTS | MEKK2wt PB1 HTS | MEKK3 PB1 HTS | MEKK2wt confirm | MEKK2mut confirm | MEKK3-MEK5 inh
Cc1ccc(S(=O)(=O)NCC(=O)N/N=C/c2ccccc2O)cc1 | -11 | 0 | 88 | 94 | nt | nt | nt
Cc1ccc(/C=N/NC(=O)c2ccoc2C)o1 | 1 | 6 | 110 | 130* | 106 | 7 | 108
O=C(Cc1ccccc1F)OCN1C(=O)c2ccccc2C1=O | -1 | 0 | 98 | 100 | nt | nt | nt
O=C(CNC1C(=O)Nc2ccccc21)Sc1ccccc1 (stereo not drawn) | -20 | 0 | 3.0*[inhibitor] | 2.0*[inhibitor] | 97 | -3 | 105
COc1cccc(-c2nc(C(=O)NCCCN3CCOCC3)cc3c2[nH]c2ccccc23)c1 | 9 | 0 | 127 | 103 | nt | nt | nt
CC(C)(C)C(=O)c1sc2nc(-c3cccs3)cc(C(F)(F)F)c2c1N | -9 | 8 | 53*[inhibitor] | 94 | 102 | 6 | 103
Clc1cccc(-c2sc(Nc3ccccc3)n[n+]2-c2ccccc2)c1Cl | 13 | 1 | 135* | 104 | 135 | 15 | 103
COc1ccc(CCNC(=O)c2n[nH]c3ccccc23)cc1 | -5 | 3 | 95 | 100 | nt | nt | nt
O=S(=O)(Nc1ccc(-c2nnc(SCc3ccc(Cl)cc3)o2)cc1)c1ccccc1 | 3 | 3 | 115 | 131* | 94 | -2 | 102
CC1(C)Cc2c(cnn2-c2ccccc2)C(NC(=O)c2ccc[n+]([O-])c2)C1 (stereo not drawn) | 6 | 2 | 108 | 103 | nt | nt | nt
Cc1csc(N2CCN(c3cc4nc(-c5ccncc5)[nH]c4cc3Cl)CC2)n1 | 1 | 0 | 95 | 99 | nt | nt | nt
OCCCCNCc1ccc(OCc2ccc(Cl)cc2)cc1 | 37* | 0 | 181* | 108 | 107 | 3 | 101
COC(=O)c1cc(C)cc(=O)o1 | -1 | 0 | 99 | 100 | nt | nt | nt
COc1ccccc1NC(=O)C1=C(C)Nc2nnnn2C1c1ccncc1 (stereo not drawn) | -1 | 0 | 99 | 100 | nt | nt | nt
Nc1ccccc1NC(=O)c1ccccc1N | -16 | 0 | 3.0*[inhibitor] | 3.0*[inhibitor] | 100 | -6 | 103
Cc1c(C(=O)OC2CCC(C)CC2)[nH]c2c1C(=O)CCC2 (stereo not drawn) | 7 | 1 | 112 | 107 | nt | nt | nt
Cc1cc(C(=O)N2CCN(c3ccc(C(F)(F)F)cn3)CC2)c(C)o1 | 5 | 0 | 102 | 100 | nt | nt | nt
CNS(=O)(=O)c1ccc2c(c1)NC(=O)C1CCCN21 (stereo not drawn) | 0 | 1 | 110 | 153* | 103 | 3 | 101

From PubChem
